Test results reported in ChEMBL document CHEMBL1201862, “PubChem BioAssay data set” (2004).
The whole screen tested about 48,000 sequences, of which about 6,100 (13%) were called active. Cut-off read from the data, not from the text of the source: active = GI50 up to about 1.1 µM and inactive = higher. The list comes from a sample in which actives are over-represented; it also holds similar and randomly drawn sequences. Measured potencies and affinities stand elsewhere.

The substances below were run on SR.

For CISPLATIN, CHEMBL11359, which GI50 is on record?
The GI50 was 618 nM.

Which GI50 does the source give for “[Bis(aminomethyl)tetramethylenesilane]tetrachloropaltinum(IV), CHEMBL2146189” here?
Its GI50 is 499 nM.

“[Bis(aminomethyl)dimethylsilane]tetrachloroplatinum(IV), CHEMBL2146190” was tested. Which GI50 did it give?
The GI50 was 3440 nM.

“mu-(1,7-nanodiamine-N,N')bis-(cis-aminedichloroplatimum (II)), CHEMBL2146215” was tested. Which GI50 did it give?
Its GI50 is 2780 nM.

“[Bis(aminomethyl)tetramethylenesilane]dichloropaltinum(II), CHEMBL2146205” was tested. Which GI50 did it give?
Its GI50 is 3520 nM.

With “[Bis(aminomethyl)diethylsilane]tetrachloroplatinum(IV), CHEMBL2146203” as the substance, how does the GI50 read?
Its GI50 is 382 nM.

For “[Bis(aminomethyl)pentamethylenesilane]dichloropaltinum(II), CHEMBL2146202”, which GI50 is on record?
Its GI50 is 1490 nM.

How did the GI50 turn out when “[Bis(aminomethyl)pentamethylenesilane]tetrachloropaltinum(IV), CHEMBL2146204” was run?
Its GI50 is 422 nM.
